These results are taken from PubChem BioAssay AID1460 (National Center for Advancing Translational Sciences (NCATS), 2008).

Molecules are shown by their SMILES. About 5,800 (2.1%) of roughly 270,000 compounds were called active. Another 16% or so got no clear call; they are omitted. The sample as a whole holds a higher share of actives than the screen did. Values without a mark were called inactive. Calls come from the whole dose curve; as a rule, active = well fitted inhibition curve with a large enough effect; inconclusive = small, poorly fitted or top-dose-only effect; inactive = flat fitted curve, though single readings scatter.
% is set by controls: 0 for no effect and ±100 for the full control effect; potency is the fitted concentration of half-maximal effect.

Microtubule-associated protein tau (Homo sapiens), sequence (P10636 561-689 P618L limits assumed): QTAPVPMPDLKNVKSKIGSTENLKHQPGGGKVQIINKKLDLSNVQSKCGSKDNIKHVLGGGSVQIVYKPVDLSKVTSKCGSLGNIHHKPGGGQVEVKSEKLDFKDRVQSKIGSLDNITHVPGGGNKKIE

This assay concerns the target Microtubule-associated protein tau (Homo sapiens) (UniProt P10636). Briefly: qHTS for Inhibitors of Tau Fibril Formation, Thioflavin T Binding. Note: nearly all actives have a fitted effect of over 55% in size. The conditions noted are these: recombinant tau K18 P301L, heparin-induced fibrillization, ThT fluorescence; series mostly up to 57.4 µM; activity, negative = inhibition: at the top concentration. In outline:
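Fibril formation assay: tau K18 P301L at 15 uM with trace Alexa 594 label, heparin inducer 20 uM, pH 7 sodium acetate buffer, 37 C for 6 hr; endpoint ThT signal.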
As to `O=C(Nc1ccccc1Cl)c1ccc2nsnc2c1`, the “activity, negative = inhibition” value was -5.65%.

`COc1ccc(Cn2ccn(CC(=O)Nc3cc(C)ccc3C)c(=O)c2=O)cc1`: the “activity, negative = inhibition” value was -16.1%.

On to `COc1ccc(/C=C(/CC(=O)Nc2ccc(C)cc2)c2nc3ccccc3s2)cc1`, for which the “activity, negative = inhibition” value is -13.3%.

`Cc1cccc(Oc2c([N+](=O)[O-])c(=O)n(C)c3ccccc23)c1`: the Potency was 14.1 µM (active).

Take `O=S(=O)(NCCc1nnc2ccc(SCc3ccc(Cl)cc3Cl)nn12)c1ccccc1`: the “activity, negative = inhibition” value was -9.95%.

In the case of `O=C(NNc1ccccn1)c1ccc(Cl)nc1`, the “activity, negative = inhibition” value was -1.76%.

For `O=C(Nc1ccccc1F)C(c1ccccc1)N1Cc2ccccc2C1=O` (stereo unspecified), the “activity, negative = inhibition” value is -3.81%.

As to `Cc1ccc(OC(=O)CSc2nnc(-c3cccs3)o2)cc1`, the “activity, negative = inhibition” value is 4.84%.

As for `COCCN(CCOC)C(=S)Nc1ccccc1Cl`, the “activity, negative = inhibition” value was 1.33%.

Regarding `O=C(CSc1ccc([N+](=O)[O-])cn1)Nc1ccc(N2CCOCC2)cc1`, the “activity, negative = inhibition” value is 7.95%.

For the compound `O=C(Nc1ccccc1)/C(=C/c1ccc([N+](=O)[O-])cc1)NC(=O)c1ccccc1`, the “activity, negative = inhibition” value is -6.58%.

In the case of `CCc1ccc(CNCc2c(C(=O)O)n(Cc3ccc(F)cc3Cl)c3cc(OC)ccc23)cc1`, the “activity, negative = inhibition” value is -12.6%.

As for `C=CCNC(=S)N/N=C/c1ccc(C)s1`, the “activity, negative = inhibition” value is -16.9%.

`CCOC(=O)CNC(=O)c1cc2c(=O)n3cccc(C)c3nc2s1`: the “activity, negative = inhibition” value was -2.97%.

As to `Cc1ccc(CNC(=O)CCC(=O)N2Cc3ccccc3Oc3ncccc32)cc1`, the “activity, negative = inhibition” value is 10.7%.

With `Oc1ccc(N=Cc2sc3ccccc3c2Cl)cc1`, the Potency is 7.08 µM (active).

Consider `COc1ccc(C(=O)Nc2nc(-c3ccc(S(=O)(=O)N4CCOCC4)cc3)cs2)cc1`, for which the “activity, negative = inhibition” value is -6.13%.

For `COc1ccc(NC(=O)Nc2cccc(-c3noc(C)n3)c2)cc1`, the “activity, negative = inhibition” value was -6.06%.

Take `O=C(N/N=C/c1ccc2c(c1)OCO2)c1ccc(Cn2cc([N+](=O)[O-])cn2)o1`: the “activity, negative = inhibition” value was -0.161%.

With `O=C1C(Cl)=C(N2CCOCC2)C(=O)N1c1ccccc1`, the Potency is 12.6 µM (active).

For the compound `O=[N+]([O-])c1ccccc1Nc1ccc(O)cc1`, the Potency was 22.4 µM (active).

In the case of `O=S(=O)(NCCS(=O)(=O)N1CCN(c2ccccc2)CC1)c1ccc(Cl)cc1`, the “activity, negative = inhibition” value is -4.85%.

As for `Cc1ccc2sc(N(Cc3cccnc3)C(=O)C3COc4ccccc4O3)nc2c1C` (stereo unspecified), the “activity, negative = inhibition” value is -8.74%.

As for `CCOC(=O)c1csc(NC(=O)Nc2cccc(OC)c2)n1`, the “activity, negative = inhibition” value is 3.55%.

In the case of `N#Cc1cc([N+](=O)[O-])ccc1Oc1cccc(/C=N/NC(=O)c2ccc(Cl)cc2)c1`, the “activity, negative = inhibition” value is -6.07%.

Turning to `CCCN1C(=O)C(O)(CC(=O)c2ccc(CC)cc2)c2cc(Br)ccc21` (stereo unspecified), the “activity, negative = inhibition” value was -7.54%.

For the compound `COc1ccc(CN2C(=O)CC(Cc3ccc(C)cc3)C2=O)cc1OC` (stereo unspecified), the “activity, negative = inhibition” value was -2.42%.

On to `O=C(NC1CC1)c1ccc2c(c1)NC(=O)c1ccccc1S2`, for which the “activity, negative = inhibition” value is -6.02%.

`Cc1ccc(Cl)cc1NC(=O)CCC(=O)N1CC(C)Sc2ccccc21` (stereo unspecified): the “activity, negative = inhibition” value was -16.2%.

Take `C/C(=N/Nc1nc(-c2ccccc2)c(CC(=O)O)s1)c1ccccc1`: the Potency was 12.6 µM (active).

Regarding `CC(=O)c1cc(-c2ccccc2)[nH]c1N1CCCC1`, the Potency is 14.1 µM (active).

Turning to `CCOc1cc(C(=O)Nc2nnc3n2CCS3)cc(OCC)c1OCC`, the “activity, negative = inhibition” value was 1.75%.

As for `Cc1ccccc1Nc1c(-c2ccccc2)nc2ncccn12`, the “activity, negative = inhibition” value was -8.46%.

As for `CCOC(=O)c1cc(Sc2ccccc2N)cc(C(=O)OCC)n1`, the “activity, negative = inhibition” value is -0.497%.

Turning to `O=c1[nH]n(-c2ccc([N+](=O)[O-])cc2)c(=O)c2ccccc12`, the “activity, negative = inhibition” value was -17.7%.

As for `O=C(Nc1cnccn1)c1cccnc1`, the “activity, negative = inhibition” value was -5.4%.

As for `Cc1ccc(-n2ncc(C(=O)N(C)Cc3ccccc3)c2-n2cccc2)cc1`, the “activity, negative = inhibition” value is -13.8%.

Consider `CNC(=O)c1c(NC(NC(=O)c2ccco2)C(=O)c2ccc(Cl)cc2)sc2c1CCCC2` (stereo unspecified), for which the Potency was 25.1 µM (active).

`c1ccc(CSc2nnc(-c3ccco3)c(-c3ccco3)n2)cc1`: the Potency is 7.94 µM (active).

On to `CC(=O)c1cc(C#N)c(N2CCCCC2)nc1C`, for which the “activity, negative = inhibition” value is 0.825%.

`Cc1ccccc1-n1c(C)cc(/C=C2\NC(=O)NC2=O)c1C`: the “activity, negative = inhibition” value was -0.6%.

On to `Cc1c(C)n(Cc2ccc(Cl)cc2)c2ccc(C(=O)NCCc3ccc(S(N)(=O)=O)cc3)cc12`, for which the “activity, negative = inhibition” value was -2.45%.

`CCOc1cccc(/C=N/N2C(=O)CSC2=S)c1O`: the Potency was 22.4 µM (active).

Regarding `CCOC(=O)c1cc(-c2ccc(OC)c(S(=O)(=O)Nc3ccc(OC)cc3OC)c2)on1`, the “activity, negative = inhibition” value is -17.3%.

As to `O=C(Nn1c(-c2ccccc2)nc2ccccc2c1=O)c1ccc([N+](=O)[O-])cc1`, the “activity, negative = inhibition” value is -9.95%.

With `CC(=O)Nc1ccc(NC(=O)c2sc3nc4c(c(-c5ccc(C)cc5)c3c2N)CCC4)cc1`, the “activity, negative = inhibition” value was -8.97%.

With `COC(=O)c1[nH]c2ccc(Br)cc2c1NC(=O)Oc1ccccc1`, the Potency was 15.8 µM (active).

Take `O=C(Nc1ccc(F)cc1)N1CCN(c2ccc(F)cc2)CC1`: the “activity, negative = inhibition” value was -16.9%.

As for `CCOC(=O)c1c(NC(=O)/C(C#N)=C/c2ccccc2)sc2c1CCC2`, the “activity, negative = inhibition” value is -11.2%.

As to `COc1ccccc1CNC(=O)c1ccccc1NC(=O)c1nsc2ccccc12`, the “activity, negative = inhibition” value was 3.65%.

For `COc1cc(OC)nc(NC(=O)CCl)n1`, the “activity, negative = inhibition” value was 4.78%.
